Source: PubChem BioAssay
Hits are enriched below; roughly 2.1% of the tested compounds scored in any of these assays.
Abeta rescue: qHTS for compounds that reverse cellular toxicity of Amyloid beta (A-beta) peptide in yeast: Primary Screen; yeast expressing A-beta42, growth rescue, OD600, 48 h; response scale: 0% DMSO, 100% iron-clioquinol control; Potency, µM (titrated, usually from 46.1 µM), hits mostly activators; actives 0.063% (n = 410,000); further: nearly all actives have a fitted effect of over 55% in size
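Yeast growth medium received pinned compounds, then yeast cells expressing toxic A-beta were added; plates incubated at 30 C for 48 hr. Growth read as absorbance at 600 nm, normalized to DMSO and equimolar FeCl3 plus clioquinol controls.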
TDP-43 yeast inh: qHTS of TDP-43 Inhibitors | TDP-43 expressing yeast growth rescue, BacTiter-Glo, 24 h | Potency, µM (series often up to 46.1 µM), hits mostly activators | actives 1.8% (n = 410,000); further: nearly all actives have a fitted effect of over 50% in size
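Cell-based yeast growth screen: TDP-43 expression induced in galactose, inoculum OD600=0.02 after raffinose pregrowth to mid-log. Read-out BacTiter-Glo luminescence at 24 hr, 30 deg C; inhibition of toxicity seen as signal increase.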
aSyn yeast inh: qHTS of alpha-syn Inhibitors; Yeast expressing alpha-synuclein, growth rescue, BacTiter-Glo, 24 h; Potency, µM (series often up to 46.1 µM), hits mostly activators; actives 0.14% (n = 370,000); AID 652106, 2013; further: nearly all actives have a fitted effect of over 65% in size
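Screening used galactose-induced yeast with toxic alpha-synuclein levels, exposed to compound for 24 hr at 30 deg C. Cell growth, read with BacTiter-Glo luminescence, gave the measured signal.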
FUS yeast rescue: qHTS for Suppressors of FUS Proteinopathy: Primary screen using FUS-linked yeast assay. S. cerevisiae FUS-expressing, growth rescue, OD600, 24 h. Potency, µM (titrated, usually from 76.6 µM), most hits filed as activators. actives 0.24% (n = 390,000). AID 1347120, 2019; further: nearly all actives have a fitted effect of over 55% in size
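Steps: raffinose overnight preculture; dilution to OD 0.005 in 2% galactose minimal medium; compound addition (concentration series); 24hr at 30C, 99% humidity; absorbance read at 600 nm.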
Each line names hits and unclear results; the compound was inactive in the other large screens. The call rests on the fitted dose curve; in most records, active means well fitted curve in the direction sought with a large enough effect; inconclusive means small, poorly fitted or top-dose-only effect, or another doubt; inactive means no such curve, though single readings can be large; an effect the other way counts as inactive or inconclusive.

Cn1nc(C(F)(F)F)c(C(=O)Nc2ccc(C(F)(F)F)cc2)c1Cl	TDP-43 yeast inh 20µM
Cn1ccc2c(-c3ccc(C(C)(C)C)cc3)cc3c(c21)C1CCC3C1 (stereo unspecified)	none
Cc1ccc(-c2cc(C(=O)N(Cc3ccccc3)Cc3ccco3)no2)cc1F	none (no result: aSyn yeast inh)
CCOc1ccc(-n2c(SCc3nc4ccccc4[nH]3)nnc2-c2cccc(Cl)c2)cc1	none (no result: Abeta rescue, TDP-43 yeast inh, aSyn yeast inh)
c1ccc(CNC2CCC23CCC(c2ccccc2)CC3)cc1 (stereo unspecified)	none (no result: Abeta rescue, TDP-43 yeast inh, aSyn yeast inh)
CCC(CC)COC(=O)C(C#N)c1nc2ccccc2nc1N1CCOCC1 (stereo unspecified)	TDP-43 yeast inh 20µM
CCC(C)(C)n1nnnc1C(c1cc2ccc(OC)cc2[nH]c1=O)N1CCCCC1 (stereo unspecified)	none
O=CN1CCN(C(=O)C2CCN(c3ncnc4c3sc3cccc(F)c34)CC2)CC1	none (no result: Abeta rescue, TDP-43 yeast inh, aSyn yeast inh)
CCc1cc(-c2nc(N)ncc2-c2csc(C)n2)c(O)cc1OC	none
CCN(CC)C(=O)c1sc2nc(-c3ccccn3)[nH]c(=O)c2c1C	none
Cn1c(-c2ccccc2)c(C(=O)CCl)c2ccccc21	TDP-43 yeast inh 18µM
Cc1ccc(/C=N/Nc2nc(C(C)(C)C)cs2)o1	none
C=CCN(CC=C)C(=S)NC(=O)c1ccc(C)c(Br)c1	TDP-43 yeast inh inconclusive, aSyn yeast inh 14µM (no result: FUS yeast rescue)
COc1ccc(-c2nc3c(C)cc(Br)cn3c2Cc2cccc(Cl)c2)cc1OC	TDP-43 yeast inh 32µM, FUS yeast rescue inconclusive
Cc1sc2ncnc(N(C)CCc3ccccn3)c2c1C	none
COC1=C[C@H](C(=O)NCCOC(C)=O)[C@H](C)[C@@H](c2ccccc2)CC1=O	none (no result: Abeta rescue, TDP-43 yeast inh, aSyn yeast inh)
O=C(Oc1cccc2cccnc12)c1ccco1	none
O=C(c1ccoc1)N1CCN(c2cc(-c3ccccc3)nc3cc(-c4ccccc4)nn23)CC1	TDP-43 yeast inh 17.8µM
CN(CCNC(=O)c1cc2c(=O)n(C)c3ccccc3c2n1C)Cc1ccccc1	aSyn yeast inh inconclusive
CCOC(=O)C1CCCN(C(=O)c2ccc3c(c2)N(Cc2ccc(Cl)cc2)C(=O)c2ccccc2S3=O)C1 (stereo unspecified)	FUS yeast rescue inconclusive (no result: aSyn yeast inh)
O=C(Cc1ccccc1)N(Cc1cccnc1)c1nc2c(F)cc(F)cc2s1	TDP-43 yeast inh 18µM (no result: aSyn yeast inh)
Cc1cc(C)cc(NC(=O)OC2CC3CC2[C@H]2CCCCN2[C@H]3C)c1 (stereo partly specified)	none (no result: Abeta rescue, TDP-43 yeast inh, aSyn yeast inh)
COc1cc(OC)cc(-c2sc3ccc(OC)cc3c2C#CCO)c1	TDP-43 yeast inh inconclusive, FUS yeast rescue inconclusive
COc1ccc(-c2csc3ncnc(N4CCN(c5cccc(OC)c5)CC4)c23)cc1	TDP-43 yeast inh 11.2µM (no result: FUS yeast rescue)
CCOC(=O)c1ccc(-n2c(CCC(=O)O)ccc2-c2cccs2)cc1	aSyn yeast inh 20µM
COc1ccc2cc([S+]([O-])Cc3ncc(C)c(OC)c3C)nc2c1	none (no result: Abeta rescue, TDP-43 yeast inh, FUS yeast rescue)
CCOc1ccc(/C=C/c2ccc3ccccc3n2)cc1OCC	none (no result: Abeta rescue, TDP-43 yeast inh, FUS yeast rescue)
O=C1OC(/C(=C\NCc2ccccc2)[N+](=O)[O-])c2ccccc21 (stereo unspecified)	none
CN1[C@@H](Cc2ccccc2)COc2cc(N3CCCC3)ccc2S1(=O)=O	none (no result: Abeta rescue, TDP-43 yeast inh, aSyn yeast inh)
Nc1ccc(C(=O)N/N=C/c2cccc(Oc3ccccc3)c2)cc1	TDP-43 yeast inh 13µM
O=C(c1cnn(-c2ccc(F)cc2)c1-n1cccc1)N1CCN(c2ccc(Cl)cc2)CC1	none
O=c1[nH][nH]c2c1[C@H](c1ccc(F)cc1)O[C@H](C1CCCCC1)C2	TDP-43 yeast inh 32µM, FUS yeast rescue inconclusive
C=CCn1c(C)cc(C(=O)CSc2nc3ccccc3o2)c1C	TDP-43 yeast inh 22.4µM
Cc1ccsc1/C=C/C1=Cc2c(sc(NC(=O)CSc3n[nH]c(N)n3)c2C#N)C(C)(C)C1	FUS yeast rescue 25.1µM
C[C@@H]1CN([C@H](C)CO)C(=O)c2cccc(NC(=O)NC3CCCCC3)c2O[C@@H]1CN(C)C(=O)Nc1ccc(C(F)(F)F)cc1	FUS yeast rescue 32µM
COC(=O)[C@@H]1C[C@@]2(c3ccccc3)c3ccccc3N(S(=O)(=O)c3ccccc3)[C@H]2N1C(=O)CNC1CCCCC1	none (no result: Abeta rescue, TDP-43 yeast inh, aSyn yeast inh)
COc1ccc(-c2nc(NC(=O)c3[nH]c(C)c(C(C)=O)c3C)sc2C)cc1	TDP-43 yeast inh 35µM
O=C(Nc1ccc2c(c1)OCO2)c1cc(C2CCCCN2C(=O)CCCc2ccccc2)on1 (stereo unspecified)	TDP-43 yeast inh 35µM
CC(C)C[C@H]1COc2cccc(N3CCSCC3)c2S(=O)(=O)N1C	none (no result: Abeta rescue, TDP-43 yeast inh, aSyn yeast inh)
COC(=O)[C@@]12CCCN1[C@H](c1ccc(-c3ccc(OC)cc3)c(OC)c1)[C@@H]1C(=O)N(C)C(=O)[C@@H]12	TDP-43 yeast inh inconclusive, FUS yeast rescue inconclusive
COC(=O)C1CN(Cc2cn(CCC3OCCO3)nn2)CCS(=O)(=O)N1Cc1ccc(Cl)cc1 (stereo unspecified)	none (no result: Abeta rescue, TDP-43 yeast inh, aSyn yeast inh)
NNC(=S)Nc1ccc(Cl)cc1	Abeta rescue inconclusive
Cc1ccc(-c2nc(C(=O)Nc3cccc(C#N)c3)c3n2CCCCC3)cc1	none
Brc1cccc(-c2nnc(SCc3ccon3)n2-c2ccccc2)c1	TDP-43 yeast inh 18µM
CCn1cc(Br)c(C(=O)Nc2ccc(Cl)cc2Cl)n1	TDP-43 yeast inh 4.5µM
O=C(NCc1ccc(Cl)cc1)c1ccc(Cl)cc1[N+](=O)[O-]	none
O=C(O)c1ccc(NCCC2=CCCCC2)c([N+](=O)[O-])c1	TDP-43 yeast inh 15.8µM
O=C1c2ccccc2N2C(=O)c3ccccc3[C@H]2N1c1ccccc1	TDP-43 yeast inh 20µM
CC1(C(=O)NCC2CCCCC2)CCN1C(=O)Cc1ccc(-c2ccccc2)cc1 (stereo unspecified)	TDP-43 yeast inh 20µM, FUS yeast rescue inconclusive
